Measured values: PubChem BioAssay (NCATS)
Records with an inconclusive call do not appear. Activity calls are given as the source filed them. Unless noted, the call rests on the fitted dose curve; in most records, active means well fitted curve in the direction sought with a large enough effect; inconclusive means small, poorly fitted or top-dose-only effect, or another doubt; inactive means no such curve, though single readings can be large; an effect the other way counts as inactive or inconclusive.

Key:
[1] = qHTS assay to identify small molecule inhibitors of chordoma cells - UCH-1 (AID 1259355); settings: UCH-1 chordoma viability, CellTiter-Glo, 48 h, combination; series mostly up to 46.1 µM; further: nearly all actives have a fitted effect of over 55% in size
Outline: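 Screening used approved and investigational drugs in 15-point titration against 800 seeded cells per well. A fixed combination of auranofin with camptothecin, doxorubicin, rubitecan and topotecan followed compound addition, and growth was scored by CellTiter-Glo after 48hr.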

[2] = qHTS assay to identify small molecule inhibitors of chordoma cells - UCH-2 (AID 1259356); settings: UCH-2 chordoma viability, CellTiter-Glo ATP luminescence, 48 h; series mostly up to 46.1 µM
[3] = P-glycoprotein substrates identified in KB-8-5-11 adenocarcinoma cell line, qHTS therapeutic library screen (AID 1346987); settings: KB-8-5-11 (P-gp overexpressing) viability, CellTiter-Glo, 72 h; series mostly up to 44.5 µM; further: nearly all actives have a fitted effect of over 65% in size
Outline: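 Compounds are pinned in dose-response onto KB-8-5-11 cells (500 cells/well, colchicine-free medium) and left 72 h at 37 degree C. CellTiter-Glo luminescence then yields AC50 values.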

[4] = NS1 protein of Zika virus - qHTS assay to identify small molecule inhibitors in human HEK 293 cells (AID 1347053); settings: HEK293 ZIKV MR766 infection, NS1 TR-FRET, 24 h; series mostly up to 46.1 µM; further: nearly all actives have a fitted effect of over 55% in size
Outline: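 TR-FRET signal from two anti-ZIKV NS1 antibodies quantified NS1 in HEK 293 cells 24 h after MR766 infection at MOI = 0.5; compounds were added 1 h before virus. Uninfected cells and infected cells defined the NS1 normalization range.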

[5] = qHTS for Inhibitors of the Functional Ribonucleoprotein Complex (vRNP) of Lassa (LASV) Arenavirus: LASV Primary Screen - GLuc reporter signal (AID 1347082; calls by dose curve; tested in HEK293 reporter line; further: nearly all actives have a fitted effect of over 60% in size); settings: LASV minigenome vRNP, Gaussia luciferase reporter; series mostly up to 57.5 µM
[6] = qHTS for Inhibitors of the Functional Ribonucleoprotein Complex (vRNP) of Lassa (LASV) Arenavirus: Viability assay - alamar blue signal for LASV Primary Screen (AID 1347083; calls by dose curve; tested in HEK293 reporter line; further: nearly all actives have a fitted effect of over 80% in size); settings: cell viability, alamar blue fluorescence (LASV minigenome counter-screen); series mostly up to 57.5 µM
[7] = qHTS for Inhibitors of the Functional Ribonucleoprotein Complex (vRNP) of Lymphocytic Choriomeningitis Arenaviruses (LCMV): Viability assay - alamar blue signal for LCMV Primary Screen (AID 1347085; calls by dose curve; tested in HEK293 reporter line; further: nearly all actives have a fitted effect of over 80% in size); settings: alamar blue viability counter-screen, LCMV vRNP screen cells; series mostly up to 57.5 µM
[8] = molecular target: Nucleoprotein (Lymphocytic choriomeningitis virus (strain Armstrong)) (UniProt P09992); test: qHTS for Inhibitors of the Functional Ribonucleoprotein Complex (vRNP) of Lymphocytic Choriomeningitis Arenaviruses (LCMV): LCMV Primary Screen - GLuc reporter signal (AID 1347086; calls by dose curve; further: nearly all actives have a fitted effect of over 70% in size); settings: LCMV minigenome vRNP cell assay, Gaussia luciferase reporter; series mostly up to 57.5 µM
Chain of Nucleoprotein (Lymphocytic choriomeningitis virus (strain Armstrong)) (P09992 whole entry, looked up): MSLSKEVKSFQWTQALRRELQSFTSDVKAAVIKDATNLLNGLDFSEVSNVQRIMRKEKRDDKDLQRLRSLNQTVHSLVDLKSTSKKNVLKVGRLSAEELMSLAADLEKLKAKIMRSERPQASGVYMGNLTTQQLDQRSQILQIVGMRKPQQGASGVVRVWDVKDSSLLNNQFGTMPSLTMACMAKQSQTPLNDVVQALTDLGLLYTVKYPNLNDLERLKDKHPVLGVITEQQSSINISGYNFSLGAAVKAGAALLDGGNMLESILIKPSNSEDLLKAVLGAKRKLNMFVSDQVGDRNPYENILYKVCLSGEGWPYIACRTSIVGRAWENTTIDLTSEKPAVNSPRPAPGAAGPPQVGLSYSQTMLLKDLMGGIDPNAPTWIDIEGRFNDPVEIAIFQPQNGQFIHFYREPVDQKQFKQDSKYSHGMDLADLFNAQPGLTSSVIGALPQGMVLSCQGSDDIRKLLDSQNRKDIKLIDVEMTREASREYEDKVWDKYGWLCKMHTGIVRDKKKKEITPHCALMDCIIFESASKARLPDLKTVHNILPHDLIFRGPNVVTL

[9] = molecular target: Atrial natriuretic peptide receptor 1 (Homo sapiens) (UniProt P16066); test: Natriuretic polypeptide receptor (hNpr1) antagonism - Pilot screen (AID 1347049; calls by dose curve;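 further: agonist-evoked cGMP luminescence read 20 min after hNppA addition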); settings: hNpr1 cells, antagonist mode cGMP read-out; series mostly up to 57.5 µM
Chain of Atrial natriuretic peptide receptor 1 (Homo sapiens) (P16066 whole entry, looked up): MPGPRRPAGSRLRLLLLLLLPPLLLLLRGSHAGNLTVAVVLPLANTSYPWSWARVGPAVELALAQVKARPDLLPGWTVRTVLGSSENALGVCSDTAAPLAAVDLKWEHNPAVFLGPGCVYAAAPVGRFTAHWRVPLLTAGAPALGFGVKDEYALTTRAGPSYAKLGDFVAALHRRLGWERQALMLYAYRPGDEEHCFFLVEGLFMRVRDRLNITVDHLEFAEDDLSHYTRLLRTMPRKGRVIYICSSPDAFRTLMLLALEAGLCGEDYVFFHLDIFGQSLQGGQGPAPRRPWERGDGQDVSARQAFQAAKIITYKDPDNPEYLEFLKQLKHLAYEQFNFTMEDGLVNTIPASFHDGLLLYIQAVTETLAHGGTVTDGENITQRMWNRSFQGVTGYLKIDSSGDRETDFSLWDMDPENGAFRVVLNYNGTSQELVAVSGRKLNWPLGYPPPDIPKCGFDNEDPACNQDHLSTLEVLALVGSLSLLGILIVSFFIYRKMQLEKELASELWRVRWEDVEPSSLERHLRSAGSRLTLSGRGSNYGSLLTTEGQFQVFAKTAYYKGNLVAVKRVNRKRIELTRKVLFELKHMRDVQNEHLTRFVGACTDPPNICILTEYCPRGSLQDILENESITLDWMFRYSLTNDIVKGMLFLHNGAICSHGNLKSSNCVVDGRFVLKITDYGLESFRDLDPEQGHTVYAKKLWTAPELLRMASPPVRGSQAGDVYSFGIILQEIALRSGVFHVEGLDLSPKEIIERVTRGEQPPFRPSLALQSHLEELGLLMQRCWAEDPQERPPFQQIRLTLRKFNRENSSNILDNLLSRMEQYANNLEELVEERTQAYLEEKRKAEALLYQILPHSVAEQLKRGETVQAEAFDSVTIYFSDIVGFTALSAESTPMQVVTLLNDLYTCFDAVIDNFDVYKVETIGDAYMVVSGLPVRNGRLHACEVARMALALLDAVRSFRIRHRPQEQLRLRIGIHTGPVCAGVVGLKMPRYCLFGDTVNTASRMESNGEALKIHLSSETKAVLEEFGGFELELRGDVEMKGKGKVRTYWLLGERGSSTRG
Outline: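 cGMP-sensor HEK293/hNpr1 cells, 1500/well, plated overnight at 37C. 2% GloSensor reagent, 2 h RT. Compound (23 nL pin transfer) 30 min RT, baseline luminescence pre-read. 0.1 nM hNppA, 20 min RT, post-read.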

[10] = molecular target: T1, Tyrosine-protein phosphatase non-receptor type substrate 1 (Homo sapiens) + Leukocyte surface antigen CD47 (Homo sapiens) (UniProt P78324+Q08722); test: CD47-SIRPalpha protein protein interaction - LANCE assay qHTS validation (AID 1347057; active means well fitted curve in the direction sought with a large enough effect in the signal ratio, with a control signal flat, not every such curve was filed as active; the % refers to the signal ratio); settings: Recombinant CD47-His / biotin-SIRPalpha, TR-FRET ratio; series mostly up to 38.3 µM
T1 sequence (P78324 whole entry, looked up, the tested form may be a part): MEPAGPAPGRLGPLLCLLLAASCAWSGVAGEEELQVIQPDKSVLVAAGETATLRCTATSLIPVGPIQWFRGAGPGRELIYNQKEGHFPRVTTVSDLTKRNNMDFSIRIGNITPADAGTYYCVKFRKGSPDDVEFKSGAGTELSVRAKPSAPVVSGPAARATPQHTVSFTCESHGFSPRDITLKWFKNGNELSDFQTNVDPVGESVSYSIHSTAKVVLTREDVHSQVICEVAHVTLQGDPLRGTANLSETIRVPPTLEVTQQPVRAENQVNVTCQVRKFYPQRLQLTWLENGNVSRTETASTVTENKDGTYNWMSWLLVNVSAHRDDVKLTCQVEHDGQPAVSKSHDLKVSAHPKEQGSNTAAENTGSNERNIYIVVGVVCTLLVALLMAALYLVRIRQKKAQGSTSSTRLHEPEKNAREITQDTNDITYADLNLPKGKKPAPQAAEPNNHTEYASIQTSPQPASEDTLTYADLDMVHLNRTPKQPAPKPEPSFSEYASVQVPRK
T1 sequence (Q08722 whole entry, looked up, the tested form may be a part): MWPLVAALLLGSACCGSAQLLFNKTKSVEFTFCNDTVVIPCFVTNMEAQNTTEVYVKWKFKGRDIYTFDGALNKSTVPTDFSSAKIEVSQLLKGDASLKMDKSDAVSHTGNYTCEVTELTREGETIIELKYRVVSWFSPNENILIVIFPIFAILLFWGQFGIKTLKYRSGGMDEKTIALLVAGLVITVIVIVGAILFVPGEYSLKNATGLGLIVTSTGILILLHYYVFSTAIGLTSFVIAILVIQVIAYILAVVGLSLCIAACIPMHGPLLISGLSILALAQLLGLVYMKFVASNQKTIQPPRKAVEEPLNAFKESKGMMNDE
Outline: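 Inhibition of soluble CD47/SIRPalpha ectodomain association by titrated compounds, measured as 665/615 nm time-resolved FRET ratio after sequential 30 min room-temperature incubations.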

[11] = molecular target: T1, Tyrosine-protein phosphatase non-receptor type substrate 1 (Homo sapiens) + Leukocyte surface antigen CD47 (Homo sapiens); test: CD47-SIRPalpha protein protein interaction - HTRF assay qHTS validation (AID 1347058; active means well fitted curve in the direction sought with a large enough effect in the signal ratio, not every such curve was filed as active; the % refers to the signal ratio); settings: TR-FRET HTRF CD47-His / biotin-SIRPalpha binding, ratio 665/615; series mostly up to 38.3 µM
Outline: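 Soluble extracellular domains (6His-CD47, Avi-tag-biotinylated SIRPalpha) in PBS pH 7.4 with 0.05% IGEPAL CA-630. Compounds were preincubated 30 min at RT with CD47 and anti-His-Eu, then SIRPalpha and SAV-XL665 were added. TR-FRET 665/615 ratio.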

[12] = molecular target: Parathyroid hormone/parathyroid hormone-related peptide receptor (Homo sapiens) (UniProt Q03431); test: qHTS for PTHR1 Agonists: Optimization Screen against the NCGC LOPAC library (AID 1347079); settings: HEK293 GP2 PTHR1 GloSensor cAMP luminescence, 1 h; series mostly up to 57.1 µM;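 further: GloSensor cAMP luminescence in HEK-293 GP2 cells expressing human PTHR1 with IBMX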
Chain of Parathyroid hormone/parathyroid hormone-related peptide receptor (Homo sapiens) (Q03431 whole entry, looked up): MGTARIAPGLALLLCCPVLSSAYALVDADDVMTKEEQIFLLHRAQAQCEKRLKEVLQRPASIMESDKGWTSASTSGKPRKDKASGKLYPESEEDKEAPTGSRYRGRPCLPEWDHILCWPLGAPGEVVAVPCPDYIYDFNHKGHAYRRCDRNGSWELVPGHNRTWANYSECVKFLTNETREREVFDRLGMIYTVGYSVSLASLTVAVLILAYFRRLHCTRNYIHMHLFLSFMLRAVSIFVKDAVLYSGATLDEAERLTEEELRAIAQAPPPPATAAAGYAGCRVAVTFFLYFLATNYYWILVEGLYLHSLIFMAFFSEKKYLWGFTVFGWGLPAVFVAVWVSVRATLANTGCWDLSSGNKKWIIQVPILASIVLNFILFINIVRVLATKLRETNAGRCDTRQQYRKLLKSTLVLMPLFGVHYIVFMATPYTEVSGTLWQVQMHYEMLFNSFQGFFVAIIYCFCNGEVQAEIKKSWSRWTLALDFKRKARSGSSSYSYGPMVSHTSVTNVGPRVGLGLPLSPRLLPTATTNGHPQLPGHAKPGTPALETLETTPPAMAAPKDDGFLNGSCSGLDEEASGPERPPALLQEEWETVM
Outline: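 HEK-293 GP2 cells, PTHR1 + GloSensor cAMP; 3000 cells/well, o/n. Luciferin + IBMX 0.5mM each (stock), 1 hr 37C. Cpd titration, 1 hr 37C. Lum after 15 min RT. Ctrl M-PTH(1-15) top 10uM.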

[13] = Natriuretic polypeptide receptor (hNpr1) antagonism - Pilot counterscreen GloSensor control cell line (AID 1347045; calls by dose curve); settings: HEK293 cGMP GloSensor cells, SNP-stimulated luminescence, 20 min; series mostly up to 38.3 µM
Outline: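 Control counterscreen: luciferase cGMP-biosensor HEK293 cells (no Npr1) received compound for 30 min at room temperature after GloSensor substrate loading. Luminescence was measured before and 20 min after soluble guanylyl cyclase activation by 50 uM nitroprusside.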

[14] = molecular target: Atrial natriuretic peptide receptor 2 (Homo sapiens) (UniProt P20594); test: Natriuretic polypeptide receptor (hNpr2) antagonism - Pilot subtype selectivity assay (AID 1347050; calls by dose curve); settings: NPR2-expressing cells, cGMP antagonist-mode read-out; series mostly up to 38.3 µM
Chain of Atrial natriuretic peptide receptor 2 (Homo sapiens) (P20594 whole entry, looked up): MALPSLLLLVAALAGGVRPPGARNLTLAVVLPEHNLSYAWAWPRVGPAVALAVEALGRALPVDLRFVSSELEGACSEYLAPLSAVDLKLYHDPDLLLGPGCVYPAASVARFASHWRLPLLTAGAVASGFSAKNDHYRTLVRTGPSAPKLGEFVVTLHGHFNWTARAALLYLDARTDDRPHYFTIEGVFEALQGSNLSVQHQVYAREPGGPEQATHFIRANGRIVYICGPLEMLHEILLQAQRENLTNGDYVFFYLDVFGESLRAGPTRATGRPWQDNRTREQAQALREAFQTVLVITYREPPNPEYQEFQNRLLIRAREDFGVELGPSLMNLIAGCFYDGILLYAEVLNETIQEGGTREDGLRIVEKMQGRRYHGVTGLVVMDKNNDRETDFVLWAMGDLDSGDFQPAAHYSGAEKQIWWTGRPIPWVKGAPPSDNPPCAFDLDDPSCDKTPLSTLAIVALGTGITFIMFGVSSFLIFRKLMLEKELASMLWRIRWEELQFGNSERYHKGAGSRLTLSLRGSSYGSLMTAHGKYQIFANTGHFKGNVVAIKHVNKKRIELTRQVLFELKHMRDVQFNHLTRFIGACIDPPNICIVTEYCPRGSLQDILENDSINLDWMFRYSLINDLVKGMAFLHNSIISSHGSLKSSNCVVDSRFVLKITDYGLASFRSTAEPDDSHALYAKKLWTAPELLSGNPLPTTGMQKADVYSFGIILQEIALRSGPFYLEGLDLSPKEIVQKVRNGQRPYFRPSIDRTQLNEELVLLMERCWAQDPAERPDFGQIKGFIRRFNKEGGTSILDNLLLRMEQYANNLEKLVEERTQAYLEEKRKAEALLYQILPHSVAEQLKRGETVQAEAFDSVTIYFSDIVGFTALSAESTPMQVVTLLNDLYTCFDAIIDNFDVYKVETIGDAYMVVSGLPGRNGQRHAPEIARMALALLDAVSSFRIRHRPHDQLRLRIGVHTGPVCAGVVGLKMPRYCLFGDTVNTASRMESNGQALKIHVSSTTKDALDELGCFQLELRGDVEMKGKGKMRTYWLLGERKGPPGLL
Outline: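 Luminescence from a genetically encoded cGMP luciferase biosensor in hNpr2-expressing HEK293 cells is read before and 20 min after adding 1 nM hNppC. Test compounds, in interplate 1:5 titrations, are added 30-50 min ahead of the agonist.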

[15] = P-glycoprotein substrates identified in KB-3-1 adenocarcinoma cell line, qHTS therapeutic library screen (AID 1346986); settings: KB-3-1 parental cells viability, CellTiter-Glo, 72 h; series mostly up to 44.5 µM; further: nearly all actives have a fitted effect of over 60% in size
Outline: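 In 1536-well format, 500 cells/well received pinned compound titrations and were incubated 72 h, 5% CO2. Viability was read by CellTiter-Glo; cytotoxic if AC50 < 10 uM and efficacy >50%.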

Measured: Potency

Oc1ccc(Cl)cc1Cc1ccccc1
inactive: [1] | [2] | [3] | [4] | [5] | [6] | [7] | [8]

O=c1[nH]c2ccccc2n1CCCN1CCC(n2c(=O)[nH]c3cc(Cl)ccc32)CC1
not listed: [3] | [13] | [14] | [15]
inactive: all other assays above

NCC(O)c1ccc(O)cc1 (centres undefined)
not listed: [15]
inactive: all other assays above

O=C(NC(O)C(Cl)(Cl)Cl)NC(O)C(Cl)(Cl)Cl (centres undefined)
inactive: [1] | [2] | [3] | [4] | [5] | [6] | [7] | [8]

CC(C)(N)Cc1ccc(Cl)cc1
inactive: [1] | [2] | [3] | [4] | [5] | [6] | [7] | [8]

CCN(CC)CCOC(=O)C(O)(c1ccccc1)c1ccccc1
inactive: [1] | [2] | [3] | [4] | [5] | [6] | [7] | [8]

CN(C)[C@@H]1C(=O)C(C(N)=O)=C(O)[C@@]2(O)C(=O)C3=C(O)c4c(O)cccc4[C@@](C)(O)[C@H]3C[C@@H]12
inactive: [1] | [2] | [3] | [4] | [5] | [6] | [7] | [8]

O=C1CC[C@@]2(O)[C@H]3Cc4ccc(O)c5c4[C@@]2(CCN3CC2CC2)[C@H]1O5
not listed: [9] | [10] | [11] | [12] | [13] | [14]
inactive: all other assays above
